# Results published in the supplement of paper PMC7556523.
# A number with no mark means an inactive call.
# Legend:
# [1] = tested on: Sporothrix brasiliensis CBS 133006; assay: growth inhibition relative to untreated control; higher = more growth inhibition (more antifungal activity), active = 80 or more; extreme values may be limits of the assay; details: 1 µM; 48 h
# Procedure, shortened: (§1)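 Before testing, the reference isolates were kept in brain heart infusion broth with 2% glucose at 36°C for 7 days to give yeast-form cells. These cells, at 1 x 10^5 CFU/ml, received library compounds at a final 1 μM and were held 48 h at 35°C in 5% CO2. Growth was checked by eye under an inverted light microscope and quantified spectrophotometrically in quadruplicate, and the value is percent growth inhibition versus untreated cells.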
# [2] = tested on: Sporothrix schenckii ATCC 32286; assay: as above; details: 1 µM; 48 h
# Procedure, shortened: as §1
Compound,growth inhibition [1],growth inhibition [2] [%]
O=C(Nc1cnc2ccccc2c1)c1cccc(-n2cnnn2)c1,0%,4.75
O=C(NCc1nnc2n1CCCCC2)c1ccc(-c2ccc(F)cc2)o1,11.2%,0
Cc1ccc(Oc2ccc(NC(=O)CNc3ccccc3N3CCCC3=O)cc2)cc1,0%,0
CC(C)(C)OC(=O)N1CCN(c2nccc(-c3ccc(-c4ccc(Cl)cc4)s3)n2)CC1,8%,1
CNC(=O)C1Cc2c([nH]c3cc(Cl)ccc23)C2(CCN(CCc3ccccc3)CC2)N1 (configuration not stated),10.8%,0
CN(C(=O)c1cc2c(-c3cncnc3)cccc2[nH]1)c1ccccc1,8.25%,3.25
COc1cccc(OCC(=O)c2ccc(Br)cc2)c1,16%,22
Cc1ccc2cc(C3NC(=O)c4ccccc4N3)c(Cl)nc2c1 (configuration not stated),8%,4
CC(C)(C)C(=O)N(CCCCCCN1C[C@H](O)[C@@H](O)[C@H](O)[C@H]1CO)C1CCCCCC1,6.25%,8
O=C(Nc1cccnc1)c1c(O)c2cccc3c2n(c1=O)CC3,19.5%,11.2
Cc1cc(C)nc(-n2nc(C)cc2Nc2ccccc2)n1,17.2%,1
COc1cccn2c(C(=O)N3CCCCC3)c(C(F)(F)F)nc12,8.75%,5
Nc1ncnc2c1ncn2C[C@@H](O)[C@@H](O)C(=O)O,5%,11.8
CC(Oc1ccccc1)C(=O)Nc1nc(-c2ccccn2)cs1 (configuration not stated),18%,0
CCCCc1ccc(C(=O)Nc2nccc3ccccc23)nc1,23.5%,1
N=C(N)c1ccc(-c2cc(-c3ccccc3)on2)cc1,7%,10.5
NCCN(C(=O)c1ccc(Cl)cc1Cl)c1ccc(OCc2ccc(Cl)cc2)cc1,9.75%,7
CN1CCN(c2nccc3[nH]c(-c4cccc(F)c4)cc23)CC1,2.5%,19.5
Cc1cc(OCC(=O)Nc2ccc(C(C)C)cc2)n(C)c(=O)c1C#N,3.5%,8
COC(=O)c1c(NC(=O)c2cc3ccccc3oc2=O)sc2c1CCN(Cc1ccccc1)C2,8.75%,15
Nc1nccc2ccc(-c3ccc4nccn4c3)cc12,5.5%,13.5
Nc1ncc(-c2ccc(C(F)(F)F)nc2)cc1-c1ccc(C(F)(F)F)nc1,18.2%,11
CCCCc1ccc(NC(=O)Nc2ccc(O[C@H]3CCCC[C@@H]3N(C)c3ccccc3)c(F)c2)cc1,0%,4.25
COCC(C)NC(=O)CSc1ncnc2sc(-c3ccccc3)cc12 (configuration not stated),17.8%,14.2
Cc1c[nH]c(CCNC(=O)c2cc(-c3ccc(Cl)cc3)cs2)n1,4%,0
COc1cc(OC)cc(C(=O)NCC2Cc3cc(Cl)cc(-c4ccncc4)c3O2)c1 (configuration not stated),17.5%,2

Compound,growth inhibition [1],growth inhibition [2] [%]
Clc1ccc(-n2cc(COc3ccnc4ccccc34)nn2)cc1,13.5%,10
Cc1noc(C)c1COc1cccc(C(=O)N=c2[nH]cccc2C)c1,0%,8.25
CC(C)(C)OC(=O)N1CCC(Cn2nc(-c3cnc4ccccc4c3)c3c(N)ncnc32)CC1,21.2%,4.5
Nc1ncnc2c1c(-c1cnc3ccccc3c1)nn2CC1CCNCC1,13.2%,15.5
CC(C)C(NC(=O)Cc1cccc2ccccc12)C(=O)Nc1cccc(C#N)c1 (configuration not stated),4%,9.25
CC(=O)Nc1ccc(NC(=O)c2cc(-c3cc(Cl)ccc3O)n[nH]2)cc1,9.5%,0
CCOc1ccccc1C(=O)Nc1cccc(-c2nc3ncccn3c2C)c1,6.75%,12.2
N=C(N)Nc1ccc(-c2ccc(-c3ccc(NC(=N)N)cc3Cl)o2)c(Cl)c1,19.8%,0
CC(C)(C)[C@H]1CC[C@H](CC2=C(O)C(=O)c3ccccc3C2=O)CC1,88% (active),14
CCOC(=O)NC(=O)c1ccsc1NC(=O)c1nc2ccccc2s1,32.8%,2.25
O=C(c1ccc(NCCO)cc1)C1C[C@H]1c1ccc(Cl)cc1 (some centres not stated),2%,8.5
COc1ccc(N(CCc2cccc(C)n2)C(C)=O)cc1,0%,1.25
N#Cc1ccc(-c2ccc(OCC(N)=O)cc2)cc1,19.2%,0
CC1CCCCN1C(=O)NCCc1coc(-c2ccc(F)cc2)n1 (configuration not stated),11%,0
CC(C)c1ncc(-c2ccncc2)c([C@H]2CC[C@H](CNC(=O)c3cccnc3)CC2)n1,4.5%,8.25
Brc1cncc(-c2cc(NCCCn3ccnc3)nc(-c3ccccc3)n2)c1,22%,3.5
CCOc1ccc(-c2nc(NC(=O)CS(=O)(=O)c3ccccc3)sc2C)cc1,5.25%,0.5
CC1CCCN(C(=O)C(C)Nc2cc(Cl)ccc2N2CCOCC2)C1 (configuration not stated),11.5%,0.5
CNC(=O)c1nn(C)c2c1C(C)(C)Cc1cnc(Nc3ccc(N4CCN(C)CC4)cc3)nc1-2,37.5%,1.25
COc1ccc(-c2cnc3cnc(-c4cccc(OC(C)C)c4)cn23)cc1,10.2%,12
O=C(N[C@H](Cc1ccccc1)C(=O)Nc1ccccc1N1CCOCC1)c1cccs1,7%,7.25
Cc1nc(-c2ccccn2)nc(NCCc2ccc(S(C)(=O)=O)cc2)c1Cl,13%,0
CC1(C)Cc2c(c(N3CCOCC3)nc3snc(Br)c23)CO1,4.5%,6.5
Cc1ccc(-c2cc(C(=O)Nc3cccnc3)c3cc(Br)ccc3n2)cc1,25.2%,0
c1ccc(-c2cc(N3CCCCC3)c3ccccc3n2)nc1,35.2%,14.8
Cc1ccc(NC(=O)c2cc(S(=O)(=O)NC(C)(C)C)ccc2C)nc1,4.25%,0

Compound,growth inhibition [1],growth inhibition [2] [%]
CC(=O)N1CCc2cc3nc(C)cc(C)c3cc21,4%,0
CCN(CC)CCCN1CCN(C(=O)c2cccc(-c3noc(C(F)(F)F)n3)c2)CC1,25%,0
CC[C@@H](CO)NCCN[C@@H](CC)CO,6.75%,12.2
CC(=O)Nc1ccc(-c2noc(CC3CCCN(Cc4cccc(F)c4C)C3)n2)cc1 (configuration not stated),10.2%,0.5
CCCNC(=O)N1CCC2(CC1)CC(=O)c1cc(C)ccc1O2,2.25%,2.25
c1ccc(Oc2ccc(-c3cc(CN4CCOCC4)[nH]n3)cc2)cc1,2.25%,5.75
COC(=O)c1ccc(F)cc1NS(=O)(=O)c1cccc(-c2cnn(Cc3ccccc3)c2)c1,12%,20.2
COc1cccc(-n2nnnc2S(C)(=O)=O)c1,0%,22.8
CN(C)c1cc(NC(=O)Nc2ccccc2)c2ccccc2n1,0%,0.75
O=C(Nc1ccccc1)c1ccc(-c2cc3ccncc3cc2OC2CCNCC2)s1,8.75%,11
CCc1cc(=O)n(C)c(SC(C)C(=O)Nc2ccc(F)cc2)n1 (configuration not stated),9.25%,13.5
COc1cccc(-c2nc3c(N4CCCC4)cccc3n2CC2CCCN2)n1 (configuration not stated),0%,9.5
FC(F)(F)c1cccc(-c2nc3c(NCc4ccncc4)nccc3[nH]2)c1,38%,4
CC(=O)NC[C@H]1CN(c2ccc(N3CCSCC3)c(F)c2)C(=O)O1,5.5%,0
CNC(=O)c1cc(S(=O)(=O)N2CCN(c3ccccn3)CC2)cs1,0%,18.2
O=C(NCc1ccco1)N1CCN(Cc2ccc(Cl)s2)CC1,0%,0.25
CCCn1c(NC(=O)c2ccc3ccccc3n2)nc2ccccc21,3.5%,0
Cc1cc(Nc2ccc(C(F)(F)F)cc2)n2ccnc2n1,12.2%,1
NS(=O)(=O)c1cccc(-c2ccc3ncc(N4CCOCC4)nc3c2)c1,17%,0
O=[N+]([O-])c1cn2c(n1)OC[C@@H](OCc1ccc(OC(F)(F)F)cc1)C2,9%,10.2
CN(C)CCNC(=O)N1CCCN(c2ncnc3cc(-c4ccccc4)sc23)CC1,10.5%,13.2
N#Cc1ccc(-c2cnc(N)c(-c3ccc(C(N)=O)cc3)n2)cc1,3.75%,9
CN1CCC(NCc2cccc(-c3ccc(S(=O)(=O)NCc4ccccc4)cc3)c2)CC1,8%,13.5
O=C(NCCN1CCCC1)c1cc(NCCCCN2CCC(F)(F)CC2)nc2ccc(Cl)cc12,2.75%,8.5
